Results as given in the supplement of paper PMC11732987, “Enantioselective OTUD7B fragment discovery through chemoproteomics screening and high-throughput optimisation” (Communications Chemistry, 2025).

Assays:
Assay in all cases: log2 ratio of Biotin-Ahx-Ub-VS probe labelling (fragment/DMSO); higher = less target engagement (more negative = stronger competition), active = hit call of the paper (q ≤ 0.05, log2 ratio ≤ -1)
Settings in all cases: compound concentration: 200 uM; treatment time: 3 h
[1] = target: USP34 (UniProt Q70CQ2)
Summary of the method: (§1)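 HEK293T lysate (495 µg per sample, in Tris/CHAPS/IGEPAL buffer with protease inhibitors) was treated in triplicate with fragment at 200 µM or with DMSO for 3 h. It was then treated with Biotin-Ahx-Ub-VS (0.5 µM final) for 1 h. Labelled DUBs were NeutrAvidin-enriched, digested with LysC and trypsin, and run by diaPASEF LC-MS/MS. Spectronaut label-free quantities were global-median-normalised. Values are average log2 ratios fragment/DMSO by unpaired t-test, using proteins with ≥2 unique peptides.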

[2] = target: T1, USP36 (UniProt Q9P275)
T1 sequence (whole entry): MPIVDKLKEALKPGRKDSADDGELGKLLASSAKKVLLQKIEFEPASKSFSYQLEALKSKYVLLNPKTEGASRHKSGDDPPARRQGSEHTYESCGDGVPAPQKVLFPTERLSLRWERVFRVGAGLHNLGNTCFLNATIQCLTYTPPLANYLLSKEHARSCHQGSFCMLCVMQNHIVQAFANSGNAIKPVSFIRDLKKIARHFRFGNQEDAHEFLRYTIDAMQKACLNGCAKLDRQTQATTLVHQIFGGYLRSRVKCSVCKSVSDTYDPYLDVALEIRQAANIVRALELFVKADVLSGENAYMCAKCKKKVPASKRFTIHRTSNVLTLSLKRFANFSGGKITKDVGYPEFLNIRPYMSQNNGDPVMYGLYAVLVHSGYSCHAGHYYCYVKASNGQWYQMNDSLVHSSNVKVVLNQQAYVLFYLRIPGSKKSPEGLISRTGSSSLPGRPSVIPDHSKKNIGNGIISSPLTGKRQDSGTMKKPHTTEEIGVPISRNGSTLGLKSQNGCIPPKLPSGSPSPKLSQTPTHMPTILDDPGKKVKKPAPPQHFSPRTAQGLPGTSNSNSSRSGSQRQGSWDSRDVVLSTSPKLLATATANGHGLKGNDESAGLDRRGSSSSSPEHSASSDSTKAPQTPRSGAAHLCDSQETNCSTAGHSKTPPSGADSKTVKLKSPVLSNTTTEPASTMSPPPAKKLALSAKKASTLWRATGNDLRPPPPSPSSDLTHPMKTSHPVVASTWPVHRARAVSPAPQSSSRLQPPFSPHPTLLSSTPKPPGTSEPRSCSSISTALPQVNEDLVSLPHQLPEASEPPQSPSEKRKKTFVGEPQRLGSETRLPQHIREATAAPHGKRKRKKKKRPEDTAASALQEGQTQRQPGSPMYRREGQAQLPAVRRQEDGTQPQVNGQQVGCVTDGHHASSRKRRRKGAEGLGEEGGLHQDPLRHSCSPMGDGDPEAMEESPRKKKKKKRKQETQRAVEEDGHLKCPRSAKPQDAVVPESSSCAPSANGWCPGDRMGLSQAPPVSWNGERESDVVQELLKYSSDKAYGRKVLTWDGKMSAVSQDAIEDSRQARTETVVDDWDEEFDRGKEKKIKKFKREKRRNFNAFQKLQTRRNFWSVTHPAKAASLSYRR
Summary of the method: as §1

[3] = target: T2, USP38 (UniProt Q8NB14)
T2 sequence (whole entry): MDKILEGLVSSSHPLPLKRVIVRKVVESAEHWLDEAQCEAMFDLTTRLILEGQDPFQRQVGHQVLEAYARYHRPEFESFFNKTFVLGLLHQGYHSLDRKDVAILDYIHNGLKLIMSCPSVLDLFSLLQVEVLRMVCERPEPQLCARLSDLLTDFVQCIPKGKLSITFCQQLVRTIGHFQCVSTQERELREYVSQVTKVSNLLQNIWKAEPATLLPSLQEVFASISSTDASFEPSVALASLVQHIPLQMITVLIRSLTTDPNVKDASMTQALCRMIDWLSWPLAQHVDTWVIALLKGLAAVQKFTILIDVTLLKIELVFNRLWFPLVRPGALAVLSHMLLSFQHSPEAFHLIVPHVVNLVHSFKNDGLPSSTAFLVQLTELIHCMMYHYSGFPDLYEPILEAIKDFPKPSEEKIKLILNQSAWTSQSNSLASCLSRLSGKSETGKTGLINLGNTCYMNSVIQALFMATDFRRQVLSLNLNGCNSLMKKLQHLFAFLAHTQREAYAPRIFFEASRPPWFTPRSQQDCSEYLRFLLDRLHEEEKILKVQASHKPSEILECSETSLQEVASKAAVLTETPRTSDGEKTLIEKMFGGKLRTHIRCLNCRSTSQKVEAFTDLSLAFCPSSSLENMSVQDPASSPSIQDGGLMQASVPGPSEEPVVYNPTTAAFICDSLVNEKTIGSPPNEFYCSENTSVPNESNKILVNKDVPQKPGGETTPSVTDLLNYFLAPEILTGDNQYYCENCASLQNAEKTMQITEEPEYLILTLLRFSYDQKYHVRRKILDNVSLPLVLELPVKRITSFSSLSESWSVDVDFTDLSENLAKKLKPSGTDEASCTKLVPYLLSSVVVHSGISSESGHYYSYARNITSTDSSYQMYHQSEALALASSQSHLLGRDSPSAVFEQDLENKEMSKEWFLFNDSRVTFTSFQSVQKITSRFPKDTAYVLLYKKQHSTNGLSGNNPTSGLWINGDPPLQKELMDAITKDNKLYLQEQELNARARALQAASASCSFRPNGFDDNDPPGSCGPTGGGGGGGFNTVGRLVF
Summary of the method: as §1

[4] = target: T3, USP39 (UniProt Q53GS9)
T3 sequence (whole entry): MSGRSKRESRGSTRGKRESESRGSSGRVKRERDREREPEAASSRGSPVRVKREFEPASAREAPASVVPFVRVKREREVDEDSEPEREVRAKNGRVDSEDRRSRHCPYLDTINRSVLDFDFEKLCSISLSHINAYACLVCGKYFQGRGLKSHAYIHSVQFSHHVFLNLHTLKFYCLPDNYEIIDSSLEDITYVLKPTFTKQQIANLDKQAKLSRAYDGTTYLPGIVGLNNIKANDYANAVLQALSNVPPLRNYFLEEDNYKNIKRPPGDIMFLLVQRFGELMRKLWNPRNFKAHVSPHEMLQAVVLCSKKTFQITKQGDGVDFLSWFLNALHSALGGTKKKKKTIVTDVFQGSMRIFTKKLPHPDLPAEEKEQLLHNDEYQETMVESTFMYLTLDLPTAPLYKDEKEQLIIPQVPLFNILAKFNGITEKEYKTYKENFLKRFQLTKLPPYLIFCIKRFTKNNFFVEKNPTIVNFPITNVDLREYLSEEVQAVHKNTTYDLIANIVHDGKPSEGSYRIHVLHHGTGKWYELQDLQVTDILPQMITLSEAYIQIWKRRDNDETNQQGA
Summary of the method: as §1

[5] = target: T4, USP4 (UniProt Q13107)
T4 sequence (whole entry): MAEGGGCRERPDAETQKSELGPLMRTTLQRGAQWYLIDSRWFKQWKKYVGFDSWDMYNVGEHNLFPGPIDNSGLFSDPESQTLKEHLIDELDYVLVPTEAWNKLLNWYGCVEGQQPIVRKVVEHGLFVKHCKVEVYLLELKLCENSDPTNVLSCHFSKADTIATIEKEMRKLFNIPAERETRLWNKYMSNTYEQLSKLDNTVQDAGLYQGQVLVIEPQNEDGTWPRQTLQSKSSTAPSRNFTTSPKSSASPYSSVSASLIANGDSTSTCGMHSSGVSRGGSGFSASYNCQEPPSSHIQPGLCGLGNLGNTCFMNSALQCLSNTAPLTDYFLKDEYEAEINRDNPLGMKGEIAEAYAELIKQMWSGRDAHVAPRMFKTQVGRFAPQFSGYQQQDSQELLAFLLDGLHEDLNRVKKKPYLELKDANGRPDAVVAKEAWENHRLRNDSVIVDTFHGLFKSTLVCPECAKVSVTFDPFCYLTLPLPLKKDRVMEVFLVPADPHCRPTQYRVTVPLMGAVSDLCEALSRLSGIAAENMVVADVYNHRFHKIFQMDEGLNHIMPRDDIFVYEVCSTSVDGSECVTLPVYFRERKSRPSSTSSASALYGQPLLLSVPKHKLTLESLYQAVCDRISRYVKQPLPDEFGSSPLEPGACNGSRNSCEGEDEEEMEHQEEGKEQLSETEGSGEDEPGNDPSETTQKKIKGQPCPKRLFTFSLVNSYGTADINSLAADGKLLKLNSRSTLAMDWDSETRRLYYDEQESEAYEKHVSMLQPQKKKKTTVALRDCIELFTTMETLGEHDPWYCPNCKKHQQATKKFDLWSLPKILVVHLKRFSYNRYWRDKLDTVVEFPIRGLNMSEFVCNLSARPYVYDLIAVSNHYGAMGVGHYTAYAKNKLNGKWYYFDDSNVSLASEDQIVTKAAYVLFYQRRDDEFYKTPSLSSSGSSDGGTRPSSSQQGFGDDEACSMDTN
Summary of the method: as §1

Measured: log2 ratio of Biotin-Ahx-Ub-VS probe labelling

Sequence of USP34 (Q70CQ2 whole entry, the tested form may be a part): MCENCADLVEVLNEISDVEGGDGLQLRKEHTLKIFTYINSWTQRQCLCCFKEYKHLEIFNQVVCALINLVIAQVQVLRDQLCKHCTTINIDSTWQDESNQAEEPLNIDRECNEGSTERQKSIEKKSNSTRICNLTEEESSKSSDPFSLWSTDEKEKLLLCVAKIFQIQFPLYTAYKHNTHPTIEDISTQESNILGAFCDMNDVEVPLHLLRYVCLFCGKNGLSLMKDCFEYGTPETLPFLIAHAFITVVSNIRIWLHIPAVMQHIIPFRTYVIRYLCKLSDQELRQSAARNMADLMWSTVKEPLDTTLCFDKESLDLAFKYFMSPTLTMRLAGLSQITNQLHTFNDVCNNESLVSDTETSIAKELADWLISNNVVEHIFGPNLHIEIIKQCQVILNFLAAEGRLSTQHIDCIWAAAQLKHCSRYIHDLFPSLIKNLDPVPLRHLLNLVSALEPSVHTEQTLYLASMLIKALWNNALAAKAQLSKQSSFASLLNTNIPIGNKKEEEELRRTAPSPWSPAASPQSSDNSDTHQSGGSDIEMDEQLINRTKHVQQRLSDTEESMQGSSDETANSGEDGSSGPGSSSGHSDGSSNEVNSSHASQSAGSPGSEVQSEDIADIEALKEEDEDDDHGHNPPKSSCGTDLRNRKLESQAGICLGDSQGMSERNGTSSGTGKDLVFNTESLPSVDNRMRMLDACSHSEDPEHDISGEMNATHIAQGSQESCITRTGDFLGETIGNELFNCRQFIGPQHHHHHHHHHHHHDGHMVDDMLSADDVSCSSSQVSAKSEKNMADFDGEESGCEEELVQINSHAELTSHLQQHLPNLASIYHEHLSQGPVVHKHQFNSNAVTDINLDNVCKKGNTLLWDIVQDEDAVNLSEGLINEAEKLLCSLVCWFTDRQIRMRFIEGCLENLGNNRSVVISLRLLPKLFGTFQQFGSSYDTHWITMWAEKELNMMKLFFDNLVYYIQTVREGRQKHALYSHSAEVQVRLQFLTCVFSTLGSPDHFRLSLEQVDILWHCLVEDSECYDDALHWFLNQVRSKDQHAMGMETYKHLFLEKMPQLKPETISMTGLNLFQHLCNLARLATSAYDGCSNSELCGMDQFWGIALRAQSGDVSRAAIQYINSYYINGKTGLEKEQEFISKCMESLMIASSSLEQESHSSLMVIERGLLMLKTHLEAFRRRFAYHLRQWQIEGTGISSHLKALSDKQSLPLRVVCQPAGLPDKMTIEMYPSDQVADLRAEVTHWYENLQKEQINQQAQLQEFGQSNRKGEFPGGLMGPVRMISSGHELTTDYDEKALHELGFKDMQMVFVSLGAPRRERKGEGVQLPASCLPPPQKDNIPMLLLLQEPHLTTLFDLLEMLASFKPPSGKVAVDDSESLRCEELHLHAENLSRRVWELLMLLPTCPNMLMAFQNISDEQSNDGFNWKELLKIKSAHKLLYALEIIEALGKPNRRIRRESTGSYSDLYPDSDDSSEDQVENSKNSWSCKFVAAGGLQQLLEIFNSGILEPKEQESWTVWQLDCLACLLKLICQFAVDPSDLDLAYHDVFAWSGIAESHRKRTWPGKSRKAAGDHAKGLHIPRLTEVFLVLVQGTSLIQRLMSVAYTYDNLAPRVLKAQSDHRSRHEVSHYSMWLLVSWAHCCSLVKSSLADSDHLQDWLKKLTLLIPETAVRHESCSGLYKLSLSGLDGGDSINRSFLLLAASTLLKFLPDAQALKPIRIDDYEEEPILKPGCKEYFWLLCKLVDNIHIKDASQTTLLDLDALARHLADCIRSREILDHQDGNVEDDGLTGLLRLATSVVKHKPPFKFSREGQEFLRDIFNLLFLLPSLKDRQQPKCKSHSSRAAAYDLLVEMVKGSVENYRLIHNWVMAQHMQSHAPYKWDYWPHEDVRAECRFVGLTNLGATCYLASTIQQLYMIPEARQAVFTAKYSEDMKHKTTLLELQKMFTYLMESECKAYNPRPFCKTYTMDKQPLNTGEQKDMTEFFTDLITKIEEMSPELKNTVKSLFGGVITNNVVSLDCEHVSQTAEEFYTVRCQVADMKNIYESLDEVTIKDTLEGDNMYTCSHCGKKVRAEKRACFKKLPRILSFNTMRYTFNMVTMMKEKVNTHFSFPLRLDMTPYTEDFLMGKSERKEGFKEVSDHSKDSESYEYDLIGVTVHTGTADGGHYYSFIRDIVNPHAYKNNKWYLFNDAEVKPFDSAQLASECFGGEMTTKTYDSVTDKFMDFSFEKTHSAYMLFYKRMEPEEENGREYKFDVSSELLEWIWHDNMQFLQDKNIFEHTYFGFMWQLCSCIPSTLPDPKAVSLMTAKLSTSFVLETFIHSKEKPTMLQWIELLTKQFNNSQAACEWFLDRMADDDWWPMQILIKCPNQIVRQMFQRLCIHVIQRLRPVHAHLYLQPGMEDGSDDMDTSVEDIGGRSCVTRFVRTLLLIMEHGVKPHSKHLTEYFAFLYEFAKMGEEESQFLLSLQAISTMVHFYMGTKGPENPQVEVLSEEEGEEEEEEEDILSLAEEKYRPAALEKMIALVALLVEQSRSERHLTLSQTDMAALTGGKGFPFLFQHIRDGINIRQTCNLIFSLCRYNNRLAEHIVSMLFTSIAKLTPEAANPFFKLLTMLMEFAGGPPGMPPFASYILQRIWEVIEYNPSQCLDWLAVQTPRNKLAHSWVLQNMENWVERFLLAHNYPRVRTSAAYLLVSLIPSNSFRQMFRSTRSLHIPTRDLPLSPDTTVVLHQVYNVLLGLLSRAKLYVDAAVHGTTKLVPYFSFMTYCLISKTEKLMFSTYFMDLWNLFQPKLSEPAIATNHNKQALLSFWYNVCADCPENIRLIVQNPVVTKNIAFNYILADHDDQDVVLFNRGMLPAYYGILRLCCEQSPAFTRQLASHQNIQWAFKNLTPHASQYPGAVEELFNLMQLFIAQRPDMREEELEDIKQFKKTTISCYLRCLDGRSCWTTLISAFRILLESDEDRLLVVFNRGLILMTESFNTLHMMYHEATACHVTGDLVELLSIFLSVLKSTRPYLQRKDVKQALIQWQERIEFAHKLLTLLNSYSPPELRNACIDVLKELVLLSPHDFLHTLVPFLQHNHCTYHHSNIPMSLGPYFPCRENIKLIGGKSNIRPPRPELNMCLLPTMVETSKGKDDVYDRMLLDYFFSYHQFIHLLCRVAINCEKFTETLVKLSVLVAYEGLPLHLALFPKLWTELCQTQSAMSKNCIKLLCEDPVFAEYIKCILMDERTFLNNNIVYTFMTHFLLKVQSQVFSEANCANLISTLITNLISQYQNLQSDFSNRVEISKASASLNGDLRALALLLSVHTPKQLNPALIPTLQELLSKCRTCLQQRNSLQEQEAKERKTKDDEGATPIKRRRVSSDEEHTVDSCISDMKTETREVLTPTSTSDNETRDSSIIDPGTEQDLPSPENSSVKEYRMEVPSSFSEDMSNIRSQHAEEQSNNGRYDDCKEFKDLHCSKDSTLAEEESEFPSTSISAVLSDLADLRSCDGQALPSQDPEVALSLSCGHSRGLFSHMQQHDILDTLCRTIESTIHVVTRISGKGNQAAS

CC(NC(=O)CCl)c1cnn(C2CC2)c1 (stereo not given)
inactive: [1] -0.133 | [2] -0.123 | [3] -0.144 | [4] -0.0478 | [5] -0.409
